SMILES strings stand for the structures.

Set-up in all cases: species or system human, MV4-11 + K-562 + COLO205 + SK-N-BE2 + OVCAR-8
One test relates to AGK. The settings on record: read-out: apparent Kd; compound concentrations:100 nM and 1000 nM (sheet 'Samples'); n = 1.
The next test relates to CDKL5. Particulars: read-out: apparent Kd; compound concentrations:100 nM and 1000 nM (sheet 'Samples'); n = 1.
The test system of the next test is CLK1. The settings on record: read-out: apparent Kd; compound concentrations:100 nM and 1000 nM (sheet 'Samples'); n = 1.
Another test relates to CLK2. The settings on record: read-out: apparent Kd; compound concentrations:100 nM and 1000 nM (sheet 'Samples'); n = 1.
For a further test, the system named is CLK4. Particulars: read-out: apparent Kd; compound concentrations:100 nM and 1000 nM (sheet 'Samples'); n = 1.
For another test, the system named is AKT2. The settings on record: read-out: apparent Kd; compound concentrations: 100 nM and 1000 nM (sheet 'Samples'), CATDS: 4.2627279294918302E-2; n = 1.
The test system of another test is AKT3. Particulars: read-out: apparent Kd; compound concentrations: 100 nM and 1000 nM (sheet 'Samples'), CATDS: 2.7204551549319601E-2; n = 1.
The next test deals with CIT. Particulars: read-out: apparent Kd; compound concentrations: 100 nM and 1000 nM (sheet 'Samples'), CATDS: 2.7482144104810799E-2; n = 1.
Another test concerns GSK3A. The settings on record: read-out: apparent Kd; compound concentrations: 100 nM and 1000 nM (sheet 'Samples'), CATDS: 6.2878990302183399E-2; n = 1.
For the next test, the system named is GSK3B. Particulars: read-out: apparent Kd; compound concentrations: 100 nM and 1000 nM (sheet 'Samples'), CATDS: 5.5559924345407602E-2; n = 1.
Another test relates to LATS1. Particulars: read-out: apparent Kd; compound concentrations: 100 nM and 1000 nM (sheet 'Samples'), CATDS: 4.8333915347555698E-2; n = 1.
A further test has as its system MARK2. The settings on record: read-out: apparent Kd; compound concentrations: 100 nM and 1000 nM (sheet 'Samples'), CATDS: 4.76140671076506E-2; n = 1.
In the next test the test system is MARK3. The settings on record: read-out: apparent Kd; compound concentrations: 100 nM and 1000 nM (sheet 'Samples'), CATDS: 5.1082901600924303E-2; n = 1.
The subject of the next test is MARK4. The settings on record: read-out: apparent Kd; compound concentrations: 100 nM and 1000 nM (sheet 'Samples'), CATDS: 4.9590510521074001E-2; n = 1.
A further test deals with PAK4. The settings on record: read-out: apparent Kd; compound concentrations: 100 nM and 1000 nM (sheet 'Samples'), CATDS: 0.104490197523791; n = 1.
The next test has as its system PAK6. The settings on record: read-out: apparent Kd; compound concentrations: 100 nM and 1000 nM (sheet 'Samples'), CATDS: 0.160954118330599; n = 1.
In another test the test system is PKN1. The settings on record: read-out: apparent Kd; compound concentrations: 100 nM and 1000 nM (sheet 'Samples'), CATDS: 6.8915050548370396E-2; n = 1.
The test system of the next test is PRKAA2. The settings on record: read-out: apparent Kd; compound concentrations: 100 nM and 1000 nM (sheet 'Samples'), CATDS: 2.6285000431917799E-2; n = 1.
The subject of another test is PRKACA. Particulars: read-out: apparent Kd; compound concentrations: 100 nM and 1000 nM (sheet 'Samples'), CATDS: 4.9144940605522901E-2; n = 1.
In a further test the test system is PRKAG2. The settings on record: read-out: apparent Kd; compound concentrations: 100 nM and 1000 nM (sheet 'Samples'), CATDS: 2.7426405634362501E-2; n = 1.
The next test deals with PRKCB. Particulars: read-out: apparent Kd; compound concentrations: 100 nM and 1000 nM (sheet 'Samples'), CATDS: 2.6716167566890599E-2; n = 1.
Another test deals with PRKCD. The settings on record: read-out: apparent Kd; compound concentrations: 100 nM and 1000 nM (sheet 'Samples'), CATDS: 3.7280479553999199E-2; n = 1.
Another test has as its system PRKCQ. Particulars: read-out: apparent Kd; compound concentrations: 100 nM and 1000 nM (sheet 'Samples'), CATDS: 2.7638944484762E-2; n = 1.
The test system of another test is PRKG1. Particulars: read-out: apparent Kd; compound concentrations: 100 nM and 1000 nM (sheet 'Samples'), CATDS: 7.0196377588655406E-2; n = 1.
A further test deals with PRKX. Particulars: read-out: apparent Kd; compound concentrations: 100 nM and 1000 nM (sheet 'Samples'), CATDS: 0.203063152086782; n = 1.
The next test has as its system RPS6KA4. The settings on record: read-out: apparent Kd; compound concentrations: 100 nM and 1000 nM (sheet 'Samples'), CATDS: 3.80124112320347E-2; n = 1.

Take `COc1ccc2c(-c3ccnc(Nc4cccc(OC(F)(F)F)c4)n3)cnn2n1` [GW810372X]: the potency estimated from few doses in the test with AGK was 2270 nM; in the test with CDKL5, 1850 nM; in the test with CLK1 it was 82.4 nM; with CLK2 it was 20.2 nM; in the test on CLK4, 120 nM.

With `CCn1c(-c2nonc2N)nc2c(C#CC(C)(C)O)ncc(OC3CCNCC3)c21.O=C(O)C(F)(F)F` [GSK619487A], the potency estimated from few doses was 91.5 nM with AKT2; 1300 nM with AKT3; 1190 nM in the test on CIT; 26.9 nM in the test on GSK3A; 38 nM in the test with GSK3B; 58.6 nM in the test on LATS1. In addition, the potency estimated from few doses with MARK2 was 61.6 nM; in the test on MARK3 it was 49 nM; with MARK4 it was 53.9 nM; in the test with PAK4 it was 7.55 nM; in the test with PAK6 it was 2.74 nM; with PKN1, 21.1 nM. Besides, the potency estimated from few doses was 1810 nM in the test on PRKAA2; 55.5 nM in the test on PRKACA; 1210 nM with PRKAG2; 1540 nM in the test with PRKCB; 162 nM with PRKCD; 1130 nM in the test with PRKCQ. Besides, the potency estimated from few doses was 20.1 nM in the test with PRKG1, 1.58 nM in the test on PRKX and 148 nM in the test on RPS6KA4.

The record behind these values is publication PMC11062922 (Nature Chemical Biology, 2023).
